This is a sample that favours compounds with a hit; in the whole collection about 3.1% have one here.
14-3-3 Bad inh: disrupts binding of bovine 14-3-3 zeta to phospho-Bad peptide; P63103; TR-FRET 14-3-3zeta/Dy647-pBad peptide displacement, 1 h; inhibition, % at 21.7 µM; 0.71% of 220,000 active; AID 781;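 active = inhibition above about 70%, limit read from the data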;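 note: 0% = full 14-3-3 plus peptide FRET controls and 100% = background without 14-3-3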
Mcl1-Bid inh: disrupts binding of human Mcl-1 to Bid peptide | 0.97% of 220,000 active | TR-FRET Mcl-1/Bid-Dy647 peptide binding, 1536-well | Q07820 | inhibition, % at 21.7 µM | AID 1021;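 active = compounds that cut the binding signal by more than half at the single screening dose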;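 note: His-tagged Mcl-1 with europium anti-His antibody binding Bid BH3 peptide; 0% = Mcl-1 plus peptide wells and 100% = peptide-only wells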
Target sequence (Q07820 whole entry, looked up): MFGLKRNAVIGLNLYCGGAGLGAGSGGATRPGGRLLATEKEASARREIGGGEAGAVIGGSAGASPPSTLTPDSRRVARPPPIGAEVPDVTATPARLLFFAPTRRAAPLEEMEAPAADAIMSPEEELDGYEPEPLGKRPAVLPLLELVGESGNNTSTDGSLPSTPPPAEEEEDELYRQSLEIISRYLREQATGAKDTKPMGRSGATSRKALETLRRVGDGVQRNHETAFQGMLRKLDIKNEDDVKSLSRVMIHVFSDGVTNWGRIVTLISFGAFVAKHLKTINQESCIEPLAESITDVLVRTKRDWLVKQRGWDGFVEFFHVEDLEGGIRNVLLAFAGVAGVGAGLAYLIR
p47phox inh: p47phox (human) inhibition; P14598; p47phox/p22phox peptide binding, fluorescence polarization, 2 h; inhibition, % at 24.7 µM; 0.53% of 220,000 active; AID 1274;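 active = inhibition above about 30%, limit read from the data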;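 note: 0% = p47phox with labelled peptide and 100% = labelled peptide alone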
Mcl1 Noxa PPI: disrupts binding of human Mcl-1 to Noxa peptide. Q07820. TR-FRET Mcl-1/Noxa peptide binding, 2 h. inhibition, % at 21.7 µM. 1.5% of 220,000 active. AID 1022;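 active = compounds that cut the protein-peptide binding signal by more than 50% relative to plate controls in a single-dose test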;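 note: His-tagged Mcl-1 with rhodamine Noxa BH3 peptide and terbium anti-His antibody; 0% = Mcl-1 plus Noxa peptide wells and 100% = peptide-only wells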
Mcl-1 Bim block: human Bim-Mcl-1 interaction inhibition; inhibition, % at 10 µM; 0.1% of 190,000 active; Bead-based flow cytometry, Bim peptide-Mcl-1 binding; Q07820; in the data active = inhibition above about 40%;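 note: 0% = no compound tracer wells and 100% = peptide blocker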
The depositor's hits bear a star; . = no result given.

SMILES | 14-3-3 Bad inh | Mcl1-Bid inh | p47phox inh | Mcl1 Noxa PPI | Mcl-1 Bim block
COc1ccc(NC(=O)CN(C)CC(=O)Nc2ccccc2SC)cc1 | 24.1 | 51.3* | 3.7 | 18.0 | -3.0
CCNC(=O)/C(C#N)=C/c1c(N(Cc2ccccc2)Cc2ccccc2)nc2ccccn2c1=O | 5.1 | 11.2 | -30.0 | 27.8 | -4.0
COc1ccccc1NC(=O)CN(Cc1ccco1)C(=O)c1ccc(Cl)nc1 | -1.3 | -2.0 | 0.9 | 22.6 | -2.0
CCN1CCN(Cc2ccc(NC(=O)c3cc(NC(=O)c4cc(-c5ccc(OC)cc5)n[nH]4)cc(OC)c3)cc2C(F)(F)F)CC1 | -13.8 | -29.5 | 38.2* | -56.0 | .
CCOc1cc(NS(=O)(=O)c2ccc(NC(C)=O)cc2)c(OCC)cc1NC(=O)c1cccs1 | -13.1 | -18.5 | -16.3 | 9.7 | -3.0
COc1ccc(N=C2O/C(=C/c3sc(=S)n(CC4CCCO4)c3O)N=C2C#N)cc1 (stereo not drawn) | -6.7 | -51.6 | 42.5* | 35.0 | .
Cc1cccc(-n2c(C)nc3cc(C(=O)NCc4ccc5c(c4)OCO5)ccc32)c1 | -4.8 | -18.9 | -3.4 | 8.0 | 7.0
CC(=O)C(Cc1ccccc1)NC(=O)CN1CCN(Cc2ccccc2)CC1 (stereo not drawn) | -3.6 | -52.3 | -3.9 | 10.7 | -3.0
O=C1C2C3C=CC(CO)(O3)C2C(=O)N1c1ccccc1-c1ccccc1 (stereo not drawn) | 7.8 | 5.3 | 0.9 | 52.6* | -14.0
Cc1ccc(/C=c2\sc3nc(-c4ccccc4Br)nn3c2=O)o1 | -10.2 | 62.2* | -112.3 | 78.6* | 9.0
CCCCN1C(=O)C2C3C=CC(C2C1=O)C1C2C(=O)N(CCCC)C(=O)C2C31 (stereo not drawn) | 0.6 | 42.4 | -11.4 | -0.9 | 0.0
Cc1ccc(-n2nc3ccc(NC(=O)c4ccco4)cc3n2)cc1 | 43.5 | 66.2* | -6.7 | 0.7 | 0.0
O=C(O)/C=C/C(=O)Nc1ccc(Oc2ncnc3cc(Cl)ccc23)nc1 | 16.5 | 2.8 | 0.2 | 9.2 | .
O=c1c(Cl)c(N/N=C/c2ccc(Cl)cc2)cnn1-c1ccccc1 | 46.9 | 18.0 | 4.5 | 73.7* | -1.0
CCN1CCN(Cc2ccc(NC(=O)c3ccc(C)c(NC(=O)c4c[nH]c5cc(C(F)(F)F)ccc5c4=O)c3)cc2C(F)(F)F)CC1 | -85.2 | -5.0 | 73.1* | -78.0 | .
Cc1c(CCO)c(=O)n(-c2ccccc2)n1S(=O)(=O)c1ccc(Cl)cc1 | 25.9 | -2.5 | -2.8 | 22.7 | -2.0
O=C(/C=C/c1cn(-c2ccccc2)nc1-c1cccnc1)N1CCCC1 | -6.2 | -13.4 | -5.3 | -5.6 | -1.0
CN(C)N1C(N)=C(C#N)C(c2cccnc2)C2=C1CC(C)(C)CC2=O (stereo not drawn) | -15.3 | 61.7* | 4.9 | 21.8 | -4.0
COc1ccc(NC(=O)/C(Cl)=C(/Cl)S(=O)Cc2ccc(Cl)cc2)cn1 (stereo not drawn) | -4.4 | 35.9 | -15.1 | 52.7* | -9.0
O=C(Nc1sc2c(c1C(=O)O)CCC2)c1ccccc1 | 83.2* | 72.1* | -13.2 | 32.5 | -1.0
CCOC(=O)C1=C(C)NC(=NC)SC1c1ccccc1 (stereo not drawn) | -2.2 | -23.0 | 1.5 | -3.4 | -3.0
Cc1cc(C)cc(NS(=O)(=O)c2ccc3c(c2)c(=O)n(C)c(=O)n3C)c1 | 7.0 | -10.8 | 1.8 | 5.4 | 4.0
CC(C)Nc1nc(Oc2ccc(=O)n(-c3ccccc3)n2)nc(N(C)C)n1 | 1.1 | 0.4 | 14.5 | 15.2 | .
CCOCCOCN(C#N)c1nc(OC)nc(N(C)C)n1 | 1.5 | -8.4 | -10.4 | -9.7 | -2.0
Cc1ccc2c(c1)C(CCN)C(=O)N2Cc1ccccc1 (stereo not drawn) | 0.4 | -0.6 | 0.0 | 12.3 | 0.0
SMILES | 14-3-3 Bad inh | Mcl1-Bid inh | p47phox inh | Mcl1 Noxa PPI | Mcl-1 Bim block
O=C(Cc1cccs1)Nc1nnc(SCc2cccc3ccccc23)s1 | -6.0 | 18.2 | -23.4 | 68.4* | -3.0
O=C(NC(Cc1ccccc1)C(=O)O)c1ccc(S(=O)(=O)N2CCCCC2)cc1 (stereo not drawn) | -4.2 | 99.2* | -2.1 | 17.6 | 2.0
CC(NS(C)(=O)=O)C(c1cccs1)N1CCN(Cc2ccccc2)CC1 (stereo not drawn) | 6.6 | -14.7 | 168.6* | -3.6 | -2.0
Cc1nn(-c2ccccc2)c(Cl)c1C1C(C#N)=C(N)Oc2c1c(C)nn2-c1ccccc1 (stereo not drawn) | -5.2 | -26.2 | -3.4 | 60.1* | -2.0
COc1ccc2oc(=O)c(-c3nnc(NCc4ccco4)s3)cc2c1 | 7.9 | 64.7* | 12.5 | 49.6 | -1.0
O=C(Nc1ccccc1)c1ccccc1CCc1ccccc1 | 4.0 | 2.2 | 1.7 | 16.6 | -4.0
Cc1ccc(-c2cc(-c3n[nH]c(=S)n3C)c3ccccc3n2)cc1 | -26.0 | -54.0 | -4.2 | 13.8 | -4.0
Cc1ccc(NC(=O)Cn2c(O)c(N=NC(=O)c3cc([N+](=O)[O-])ccc3O)c3ccccc32)cc1 | -1.9 | -29.0 | -19.2 | 50.5* | .
COc1cc(C2C(C#N)=C(N)Oc3cc(O)ccc32)cc(OC)c1OC (stereo not drawn) | -9.8 | 59.6* | -1.7 | 21.0 | -2.0

Source: PubChem
